Assay outcomes (PubChem BioAssay)
A selection: hits, their analogues and other compounds. The true share with any hit is near 1.4%.
Rango-impB inh: inhibitors of Rango-importin beta complex formation | Q14974 | Potency, µM (doses to about 92.2 µM), inactives show top-dose inhibition of complex formation | actives 0.031% (n = 340,000) | Rango CFP/YFP FRET sensor + importin beta, 45 min;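 also: potency is read from the fitted curve at half-maximal effect; 0% = DMSO wells and 100% = buffer wells lacking importin beta; nearly all actives have a fitted effect of over 15% in size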
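Inhibition scored from the CFP 486 nm/YFP 530 nm FRET ratio 45 min after adding 0.125 microM importin beta to 50 nM Rango biosensor preincubated 5 min with compound (room temperature, PBS with DTT, Tween-20, BSA). No-importin wells as positive control.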
hERG WT inh: KCNH2 (human, wildtype) channel inhibition; actives 0.37% (n = 340,000); Q12809; U2OS, BacMam KCNH2, thallium flux FluxOr; stronger effect = lower value; activity change, % at 1.84 µM;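 active = maximum activity change below -70%; inconclusive = maximum activity change between -70% and -50%; inactive = maximum activity change above -50%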; also: % is scaled to controls: 0 for no effect and ±100 for the full control effect
Target sequence (Q12809 whole entry, looked up): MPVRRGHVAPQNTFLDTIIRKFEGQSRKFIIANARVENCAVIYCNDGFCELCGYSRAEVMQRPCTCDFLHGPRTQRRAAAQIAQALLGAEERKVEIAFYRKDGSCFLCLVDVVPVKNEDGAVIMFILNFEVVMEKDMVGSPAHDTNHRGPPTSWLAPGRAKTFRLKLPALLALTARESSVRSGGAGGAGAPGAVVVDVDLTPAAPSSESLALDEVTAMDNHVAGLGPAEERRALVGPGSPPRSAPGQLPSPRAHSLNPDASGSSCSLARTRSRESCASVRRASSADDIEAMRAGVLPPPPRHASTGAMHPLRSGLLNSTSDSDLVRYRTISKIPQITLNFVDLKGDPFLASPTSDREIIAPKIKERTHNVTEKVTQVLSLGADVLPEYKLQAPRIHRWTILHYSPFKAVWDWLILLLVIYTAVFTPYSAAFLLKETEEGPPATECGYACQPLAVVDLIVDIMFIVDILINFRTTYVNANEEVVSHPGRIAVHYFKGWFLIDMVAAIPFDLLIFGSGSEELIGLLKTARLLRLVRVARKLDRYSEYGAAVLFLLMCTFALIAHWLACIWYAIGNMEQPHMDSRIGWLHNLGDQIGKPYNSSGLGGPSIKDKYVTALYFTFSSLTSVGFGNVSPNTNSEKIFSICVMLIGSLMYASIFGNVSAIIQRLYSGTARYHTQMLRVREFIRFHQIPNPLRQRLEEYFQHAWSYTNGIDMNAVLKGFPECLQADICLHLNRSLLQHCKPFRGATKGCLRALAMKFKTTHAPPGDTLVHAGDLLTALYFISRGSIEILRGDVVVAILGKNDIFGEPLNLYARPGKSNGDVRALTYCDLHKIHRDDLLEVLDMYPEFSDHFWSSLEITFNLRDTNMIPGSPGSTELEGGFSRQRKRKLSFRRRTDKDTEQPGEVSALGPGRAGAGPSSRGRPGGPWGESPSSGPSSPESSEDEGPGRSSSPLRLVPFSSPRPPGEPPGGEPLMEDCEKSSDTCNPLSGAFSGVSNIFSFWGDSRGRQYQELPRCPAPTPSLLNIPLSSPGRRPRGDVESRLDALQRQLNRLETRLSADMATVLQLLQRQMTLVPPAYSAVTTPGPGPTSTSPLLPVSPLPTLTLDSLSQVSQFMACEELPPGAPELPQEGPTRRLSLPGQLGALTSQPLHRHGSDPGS
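U2OS cells were transduced with wild-type KCNH2 virus (2.03 x 10^8 / mL) for 4 h at room temperature, then cultured overnight at 37 C. Thallium flux was read with FluxOr dye. Rate constants were normalized to DMSO controls.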
KCNH2 3.1 inh: inhibitors of human KCNH2 3.1 potassium channel isoform. U2OS KCNH2 3.1, thallium flux FluxOr; stronger effect = lower value. actives 0.95% (n = 340,000). activity change, % (tested at about 1.8 µM);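 active = maximum activity change below -70%; inconclusive = maximum activity change from -70% to -50%; inactive = maximum activity change above -50%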;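 also: thallium influx rate constant from kinetic fluorescence after stimulation buffer; % is scaled to controls: 0 for no effect and ±100 for the full control effect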
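Thallium flux via FluxOr fluorescence (Red40 quencher, 45 min loading) in U2OS cells virally expressing the KCNH2 3.1 isoform (1.77 x 10^8 /mL virus, overnight at 37 C). Rate constants from 2-min kinetic reads post-stimulation, normalised to positive and negative controls.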
Rango release inh: inhibition of RanGTP-driven Rango-importin beta dissociation | Potency, µM (series often up to 46.1 µM), for inactives: at the top dose activity change, negative = inhibition | Biochemical FRET Rango-importin beta, RanGTP-induced dissociation | O95149+P62826 | actives 0.071% (n = 340,000); also: potency is read from the fitted curve at half-maximal effect; % of control where 0% means no effect; nearly all actives have a fitted effect of over 45% in size
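Rango (0.1 uM)–importin beta (0.25 uM) complex; RanGTP-RCC1 trigger; 45 min RT; CFP/YFP FRET read.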
Mm-Cpn inhibitor: M. maripaludis TRiC chaperonin inhibition; purified Mm-Cpn ATPase, ADP Transcreener TR-FRET; actives 0.031% (n = 330,000); AID 504842; Potency, µM (top dose mostly 76.9 µM), for the others: at the highest dose activity, negative = inhibition, usual class: inhibitors; active = well fitted inhibition curve with a large enough effect; inconclusive = small, poorly fitted or top-dose-only effect; also: potency is read from the fitted curve at half-maximal effect; % is scaled to controls: 0 for no effect and ±100 for the full control effect; nearly all actives have a fitted effect of over 80% in size
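25 nM Mm-CPN + cpd, 10 min 37°C; + 10 uM ATP, 30 min 37°C; buffer 30 mM Tris pH 7.4, 100 mM KCl, 5 mM MgCl2, 1 mM DTT; Transcreener ADP HTRF detection 30 min RT.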
CCT chaperon mod: modulators of cytosolic chaperonin (CCT/TRiC) activity | purified chaperonin ATPase assay, HTRF ADP detection, 30 min | activity change, % (no concentration beside the values), hits read low | actives 0.3% (n = 360,000) | AID 651819; in the data active = activity change below about -30%; also: % is scaled to controls: 0 for no effect and ±100 for the full control effect
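Enzyme 40 or 20 nM (batch-dependent) in Tris pH 7.4/KCl/MgCl2/DTT; cpd 76 uM single point; ATP 10 uM; 30 min 37 °C; Transcreener ADP HTRF detection, 30 min RT; ratio 665/615.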
Numbers without * were called inactive; u = inconclusive; x = no result shown; + = active, no number; [ ] = dose if it differs, or a comment. Unless noted, calls follow the shape of the full dose curve.

SMILES	Rango-impB inh	hERG WT inh	KCNH2 3.1 inh	Rango release inh	Mm-Cpn inhibitor	CCT chaperon mod
CCCNS(=O)(=O)c1ccc(OCC(=O)N2CCOCC2)cc1	2.0%	-11.3	-17.1	13.3%	-1.3%	1.0
CCC(C)NC(=O)c1cc(-c2ccc3c(c2)OCO3)on1 (centres undefined)	0.2%	4.9	20.9	-3.2%	1.0%	0.2
COc1ccc2cc3cc(C(=O)NCc4ccc5c(c4)OCO5)oc3nc2c1	u	-0.7	-9.9	-7.1%	-1.6%	1.7
CCN1CCN(P2(=O)C=C(c3ccccc3)OC(c3ccccc3)=C2)CC1	1.4%	-123.1*	-90.2*	-5.2%	-3.2%	-8.3
CCOC(=O)C1(Cc2cccc(OC)c2)CCN(Cc2ccc(C)s2)CC1	-1.6%	u	-76.1*	-11.9%	2.9%	0.9
CCCCOc1ccc(C(=O)NCC(=O)NCC2CCCO2)cc1 (centres undefined)	-2.5%	-5.8	-1.9	13.6%	-5.1%	0.6
COc1ccc(CNCCCn2cnc(C(=O)Nc3ccc(C)c(C)c3)n2)cc1	-0.1%	3.7	-86.5*	-11.1%	x	-2.7
CCN1CCN(c2ccc(S(=O)(=O)N3CCCCC3)cc2NC(=O)COc2ccc(Cl)cc2)CC1	0.6%	-21.3	u	-11.4%	-0.4%	-0.8
NC(=O)C1CCN(c2nc(-c3ccc4c(c3)OCO4)cs2)CC1	x	x	x	x	-0.4%	x
COc1ccc2cc3cc(C(=O)NCc4cccnc4)oc3nc2c1	0.0%	-4.2	-13.6	-0.3%	-1.6%	-67.9*
COc1ccccc1-c1sc2cc3c(cc2c1C#Cc1ccccn1)OCO3	u	1.7	13.4	-29.5%	31.6µM*	0.4
Cc1nc2nc(NC(=O)c3ccco3)[nH]n2c(=O)c1C	0.1%	-1.7	-13.7	-1.7%	1.4%	-1.9
COc1ccc(Nc2ccnc3ccccc23)cc1	1.8%	-1.7	-2.4	22.5%	1.1%	2.0
CCN(CC(=O)NCc1ccc(Cl)cc1)C(=O)COc1cccc(Cl)c1	-1.7%	5.2	-37.6	-3.5%	-3.2%	-0.1
CCOc1ncccc1C(=O)Nc1nnc(C)s1	3.4%	-9.6	16.0	-4.0%	-1.2%	0.8
Cc1ccc(C)c(OCC(=O)Nc2ccccc2N2CCCC2)c1	0.2%	4.7	-12.1	-8.9%	0.3%	-2.4
COc1ccc(/C=N/NC(=O)c2ccccc2)cc1CN1CCN(c2ccc(F)cc2)CC1	7.7%	-107.7*	-107.4*	2.1%	2.8%	-2.2
O=c1c(Cl)c(NCc2ccc(F)cc2)cnn1C12CC3CC(CC(C3)C1)C2	1.5%	22.8	-34.9	19.0%	-1.3%	-31.1*
N#CC1(NC(=O)COC(=O)C23CC4CC(CC(O)(C4)C2)C3)CCCCC1	1.9%	16.2	x	1.8%	1.8%	-0.9
CN(C(=O)CSc1nnc(-c2ccco2)n1Cc1ccccc1)C1CCS(=O)(=O)C1 (centres undefined)	1.8%	0.3	-6.2	6.3%	-1.1%	2.0
O=C(NC(=S)NCc1ccccc1)c1cccnc1	-1.0%	-77.6*	25.6	-1.1%	-1.0%	0.1
CCCCNC(=O)CCC(=O)Nc1ccc2nc(N3CCOCC3)cc(C)c2c1	0.3%	2.5	-46.6	-1.0%	0.8%	-0.4
CN1CCN(c2ccccc2NC(=O)c2cc(Br)ccc2Cl)CC1	-0.2%	-23.0	-87.1*	1.2%	0.3%	-2.5
COc1ccc([C@@H]2CC=C(C(=O)O)[C@H](c3ccccc3)N2S(=O)(=O)c2ccccc2C)cc1	0.8%	0.8	3.0	3.7%	-0.6%	-49.3*
COc1ccc(/C=N/NC(=O)c2ccccc2F)cc1CN1CCN(c2ccc(F)cc2)CC1	0.7%	u	-104.9*	0.4%	-0.9%	-0.5
